Targets with a hit are over-represented here; the source holds about 8,800 in all. About 0.5% of all pairs of compound and target were hits.
Key:
Test in all cases: log2 fold change, soluble protein after heating vs DMSO (PISA); higher = thermal stabilisation; K562 lysate, 10 uM; active = over 0.2 and 3.5 SD of the protein, either way, in both replicates (recomputed)
[1] = compound: C1=CC=C(C=C1)[C@H](COC2=CC3=C(C=C2)NC(=O)N3)NC(=O)C4=CC=CN(C4=O)CC5=CC(=C(C=C5)F)F
How it was run: (§1)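 Log-two fold change in thermal stability relative to solvent controls is reported from duplicates. For each sample, crude K562 extract from dounce-homogenised pellets in PBS pH 7.4 with 1 mM MgCl2, at 1 mg/mL protein, was treated with 10 μM compound for 30 min. Aliquots heated for 3 min across 48°C-58°C were pooled, brought to 0.5% NP-40 at 4°C and cleared at 21,000xg for 90 min. The supernatant was quantified by TMTpro 16plex LC-MS/MS with channel sums equalised.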

[2] = compound: CC1=C(SC2=C1C(=N[C@H](C3=NN=C(N32)C)CC(=O)N)C4=CC=C(C=C4)Cl)C
How it was run: as §1

[3] = compound: CC1=C2C(=CC=C1)N=C(N(C2=O)C3=CC=CC=C3C)CN4C=NC5=C(N=CN=C54)N
How it was run: as §1

[4] = compound: Cc1sc2c(c1C)C(c1ccc(Cl)cc1)=N[C@@H](CC(=O)OC(C)(C)C)c1nnc(C)n1-2
How it was run: as §1

[5] = compound: c1ccc([C@@H]2C[C@H]2NC2CCNCC2)cc1
How it was run: as §1

Measured: log2 fold change

GSTCD (UniProt Q8NEC7)
Sequence of UniProt Q8NEC7 (Q8NEC7 whole entry, looked up): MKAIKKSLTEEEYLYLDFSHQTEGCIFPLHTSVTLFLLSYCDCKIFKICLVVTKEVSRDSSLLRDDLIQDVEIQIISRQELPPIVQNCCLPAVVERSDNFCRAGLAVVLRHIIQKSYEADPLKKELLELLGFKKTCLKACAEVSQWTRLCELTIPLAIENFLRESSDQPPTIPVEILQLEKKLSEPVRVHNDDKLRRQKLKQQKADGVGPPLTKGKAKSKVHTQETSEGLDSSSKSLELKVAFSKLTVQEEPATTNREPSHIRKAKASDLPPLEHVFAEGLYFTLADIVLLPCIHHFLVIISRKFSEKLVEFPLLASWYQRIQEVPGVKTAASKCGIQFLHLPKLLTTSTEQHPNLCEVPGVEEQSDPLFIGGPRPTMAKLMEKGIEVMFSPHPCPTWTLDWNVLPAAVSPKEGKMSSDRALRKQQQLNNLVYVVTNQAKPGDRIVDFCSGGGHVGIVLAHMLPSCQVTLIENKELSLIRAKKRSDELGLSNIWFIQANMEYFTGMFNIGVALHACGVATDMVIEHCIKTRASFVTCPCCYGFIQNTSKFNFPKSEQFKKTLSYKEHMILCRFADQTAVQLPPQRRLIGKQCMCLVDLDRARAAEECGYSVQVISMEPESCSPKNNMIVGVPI
inactive: [1] -0.048 | [2] -0.048 | [3] -0.076 | [4] -0.055 | [5] 0.007

HNRNPUL1 (UniProt Q9BUJ2)
Sequence of UniProt Q9BUJ2 (Q9BUJ2 whole entry, looked up): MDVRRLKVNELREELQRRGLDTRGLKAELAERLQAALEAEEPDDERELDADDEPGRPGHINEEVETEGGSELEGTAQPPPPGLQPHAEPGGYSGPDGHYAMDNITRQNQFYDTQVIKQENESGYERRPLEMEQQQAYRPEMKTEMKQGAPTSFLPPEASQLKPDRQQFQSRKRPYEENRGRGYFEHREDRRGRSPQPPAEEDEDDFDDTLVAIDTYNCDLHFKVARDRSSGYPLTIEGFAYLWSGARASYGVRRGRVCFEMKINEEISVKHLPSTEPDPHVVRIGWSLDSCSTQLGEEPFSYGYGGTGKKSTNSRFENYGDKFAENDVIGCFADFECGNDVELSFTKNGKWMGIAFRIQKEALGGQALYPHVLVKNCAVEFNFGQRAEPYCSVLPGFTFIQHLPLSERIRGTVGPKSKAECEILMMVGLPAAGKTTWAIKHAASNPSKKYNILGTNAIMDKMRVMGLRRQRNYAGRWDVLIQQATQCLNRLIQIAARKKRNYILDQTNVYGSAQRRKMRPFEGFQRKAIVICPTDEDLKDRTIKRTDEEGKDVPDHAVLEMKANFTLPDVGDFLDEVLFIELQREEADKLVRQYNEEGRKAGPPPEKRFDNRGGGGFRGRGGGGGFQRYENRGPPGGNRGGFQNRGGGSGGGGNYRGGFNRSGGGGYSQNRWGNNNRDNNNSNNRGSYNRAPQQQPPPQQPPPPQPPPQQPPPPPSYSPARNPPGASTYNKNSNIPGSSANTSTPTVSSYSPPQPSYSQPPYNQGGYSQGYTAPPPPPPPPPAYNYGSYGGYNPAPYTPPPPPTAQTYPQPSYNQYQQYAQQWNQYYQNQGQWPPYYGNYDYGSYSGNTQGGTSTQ
inactive: [1] 0.043 | [2] -0.022 | [3] -0.028 | [4] -0.003 | [5] -0.006

IRF2BPL (UniProt Q9H1B7)
Sequence of UniProt Q9H1B7 (Q9H1B7 whole entry, looked up): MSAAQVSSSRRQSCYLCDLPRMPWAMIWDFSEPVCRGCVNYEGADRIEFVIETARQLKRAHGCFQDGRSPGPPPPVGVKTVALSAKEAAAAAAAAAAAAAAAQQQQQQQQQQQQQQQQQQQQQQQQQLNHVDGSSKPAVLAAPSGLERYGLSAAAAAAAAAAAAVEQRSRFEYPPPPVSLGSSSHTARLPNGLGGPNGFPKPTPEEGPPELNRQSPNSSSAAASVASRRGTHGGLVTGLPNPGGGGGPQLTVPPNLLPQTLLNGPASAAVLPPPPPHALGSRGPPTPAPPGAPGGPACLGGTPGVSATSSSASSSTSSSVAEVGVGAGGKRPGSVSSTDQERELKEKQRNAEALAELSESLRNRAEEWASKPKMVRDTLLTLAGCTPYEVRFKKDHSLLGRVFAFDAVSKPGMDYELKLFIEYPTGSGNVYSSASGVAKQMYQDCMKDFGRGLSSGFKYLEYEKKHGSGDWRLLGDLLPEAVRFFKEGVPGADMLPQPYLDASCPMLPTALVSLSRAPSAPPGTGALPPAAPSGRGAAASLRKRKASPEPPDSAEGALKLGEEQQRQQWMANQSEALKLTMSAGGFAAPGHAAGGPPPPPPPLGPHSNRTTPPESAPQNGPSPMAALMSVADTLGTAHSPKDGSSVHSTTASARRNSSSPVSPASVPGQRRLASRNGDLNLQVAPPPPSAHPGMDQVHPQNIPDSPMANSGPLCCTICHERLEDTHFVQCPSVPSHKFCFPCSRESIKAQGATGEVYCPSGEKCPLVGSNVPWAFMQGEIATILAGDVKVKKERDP
inactive: [1] 0.055 | [2] -0.057 | [3] 0 | [4] 0.047 | [5] -0.134

GNB1 (UniProt P62873)
inactive: [1] 0.042 | [2] -0.051 | [3] -0.038 | [4] 0.069 | [5] -0.329

IFITM3 (UniProt Q01628)
Sequence of UniProt Q01628 (Q01628 whole entry, looked up): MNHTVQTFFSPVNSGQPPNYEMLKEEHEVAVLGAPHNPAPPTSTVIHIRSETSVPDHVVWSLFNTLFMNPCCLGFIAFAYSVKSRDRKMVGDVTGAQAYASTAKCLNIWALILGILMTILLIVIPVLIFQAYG
inactive: [1] -0.011 | [2] -0.078 | [3] -0.118 | [4] -0.088 | [5] 0.026

INTS8 (UniProt Q75QN2)
Sequence of UniProt Q75QN2 (Q75QN2 whole entry, looked up): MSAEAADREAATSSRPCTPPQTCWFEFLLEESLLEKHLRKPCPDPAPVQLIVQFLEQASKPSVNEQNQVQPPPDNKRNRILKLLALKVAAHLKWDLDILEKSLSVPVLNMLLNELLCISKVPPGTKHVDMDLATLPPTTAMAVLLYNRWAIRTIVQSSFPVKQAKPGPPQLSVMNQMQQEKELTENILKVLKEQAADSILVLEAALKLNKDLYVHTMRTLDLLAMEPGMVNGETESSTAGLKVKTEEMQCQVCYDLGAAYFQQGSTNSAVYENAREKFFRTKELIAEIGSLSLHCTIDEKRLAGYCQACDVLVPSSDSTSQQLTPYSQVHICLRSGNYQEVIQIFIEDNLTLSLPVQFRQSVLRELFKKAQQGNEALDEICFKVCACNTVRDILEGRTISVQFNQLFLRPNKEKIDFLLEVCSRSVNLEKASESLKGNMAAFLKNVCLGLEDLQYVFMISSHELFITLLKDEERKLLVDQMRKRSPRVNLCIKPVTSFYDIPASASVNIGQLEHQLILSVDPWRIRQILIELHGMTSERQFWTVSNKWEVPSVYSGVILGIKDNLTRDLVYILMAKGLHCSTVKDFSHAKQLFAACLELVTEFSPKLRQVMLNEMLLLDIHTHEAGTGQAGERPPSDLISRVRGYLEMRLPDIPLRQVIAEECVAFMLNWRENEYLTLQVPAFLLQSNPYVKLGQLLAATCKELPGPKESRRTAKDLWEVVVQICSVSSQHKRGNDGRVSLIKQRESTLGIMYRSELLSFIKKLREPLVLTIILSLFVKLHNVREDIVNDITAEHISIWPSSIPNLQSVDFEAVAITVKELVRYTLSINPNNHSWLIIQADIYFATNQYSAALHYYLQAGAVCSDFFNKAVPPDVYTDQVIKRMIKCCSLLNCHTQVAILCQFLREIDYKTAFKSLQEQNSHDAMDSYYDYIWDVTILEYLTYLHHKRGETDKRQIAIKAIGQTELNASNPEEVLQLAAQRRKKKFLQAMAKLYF
inactive: [1] 0.021 | [2] -0.085 | [3] -0.002 | [4] 0.023 | [5] 0.081

HK1 isoform 2 (UniProt P19367)
Sequence of UniProt P19367 (P19367 whole entry, looked up): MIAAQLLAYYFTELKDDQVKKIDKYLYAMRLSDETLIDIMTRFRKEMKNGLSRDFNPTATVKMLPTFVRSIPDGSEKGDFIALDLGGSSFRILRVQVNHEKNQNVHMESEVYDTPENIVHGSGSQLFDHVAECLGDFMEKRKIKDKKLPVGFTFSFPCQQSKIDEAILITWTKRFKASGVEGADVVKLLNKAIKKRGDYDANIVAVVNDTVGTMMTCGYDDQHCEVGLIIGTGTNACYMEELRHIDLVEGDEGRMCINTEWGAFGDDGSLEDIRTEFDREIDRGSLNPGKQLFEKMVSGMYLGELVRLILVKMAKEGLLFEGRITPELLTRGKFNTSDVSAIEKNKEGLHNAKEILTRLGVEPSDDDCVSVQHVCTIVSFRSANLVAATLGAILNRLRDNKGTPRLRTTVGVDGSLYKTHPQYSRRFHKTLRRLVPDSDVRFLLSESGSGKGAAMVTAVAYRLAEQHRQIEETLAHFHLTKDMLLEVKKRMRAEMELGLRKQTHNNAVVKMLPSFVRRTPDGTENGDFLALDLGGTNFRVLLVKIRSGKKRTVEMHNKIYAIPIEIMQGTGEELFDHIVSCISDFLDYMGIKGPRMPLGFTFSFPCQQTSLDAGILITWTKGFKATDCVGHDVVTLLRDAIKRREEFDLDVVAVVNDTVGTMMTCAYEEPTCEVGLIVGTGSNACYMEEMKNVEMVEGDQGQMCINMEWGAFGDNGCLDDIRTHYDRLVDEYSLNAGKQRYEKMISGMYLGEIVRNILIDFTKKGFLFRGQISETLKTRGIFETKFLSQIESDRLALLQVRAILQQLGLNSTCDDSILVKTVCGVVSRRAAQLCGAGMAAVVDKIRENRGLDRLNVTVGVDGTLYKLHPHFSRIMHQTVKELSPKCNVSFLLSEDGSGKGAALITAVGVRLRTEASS
inactive: [1] -0.017 | [2] 0.017 | [3] -0.002 | [4] 0.016 | [5] 0.016

INPP4A (UniProt Q96PE3)
inactive: [1] -0.079 | [2] 0.112 | [3] 0.027 | [4] 0.036 | [5] 0.017

IMPDH1 isoform 6 (UniProt P20839)
Sequence of UniProt P20839 (P20839 whole entry, looked up): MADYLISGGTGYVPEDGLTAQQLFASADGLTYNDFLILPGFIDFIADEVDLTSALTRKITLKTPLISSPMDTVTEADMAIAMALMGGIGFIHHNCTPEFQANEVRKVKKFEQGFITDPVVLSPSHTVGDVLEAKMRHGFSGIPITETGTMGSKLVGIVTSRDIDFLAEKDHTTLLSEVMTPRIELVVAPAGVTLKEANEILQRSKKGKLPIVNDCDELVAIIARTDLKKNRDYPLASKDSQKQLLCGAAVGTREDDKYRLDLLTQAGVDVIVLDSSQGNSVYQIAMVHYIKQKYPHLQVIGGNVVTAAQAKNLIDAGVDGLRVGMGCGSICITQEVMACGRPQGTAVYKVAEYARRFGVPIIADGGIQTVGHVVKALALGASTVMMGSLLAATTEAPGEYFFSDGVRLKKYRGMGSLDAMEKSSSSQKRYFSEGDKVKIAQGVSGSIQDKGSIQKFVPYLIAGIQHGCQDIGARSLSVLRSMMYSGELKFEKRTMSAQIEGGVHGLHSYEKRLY
inactive: [1] -0.008 | [2] 0.025 | [3] -0.009 | [4] 0.053 | [5] -0.051
